Assays:
Experiment in all cases: DAPPL (digital affinity profiling via proximity ligation, sequencing); 10 mM Tris-HCl pH 7.5, 50 mM NaCl, 1 mM DTT, 4% glycerol, room temperature, 30 min; GST-TFs on glutathione beads, 16-mer random dsDNA library, 0.1% formaldehyde crosslink after washing; high values mean tight binding
[1] = target: T1, FLI1 (Homo sapiens, UniProt Q01543 1-452); conditions: protein: recombinant; tags: N-terminal GST; dsDNA, one strand shown
T1 sequence: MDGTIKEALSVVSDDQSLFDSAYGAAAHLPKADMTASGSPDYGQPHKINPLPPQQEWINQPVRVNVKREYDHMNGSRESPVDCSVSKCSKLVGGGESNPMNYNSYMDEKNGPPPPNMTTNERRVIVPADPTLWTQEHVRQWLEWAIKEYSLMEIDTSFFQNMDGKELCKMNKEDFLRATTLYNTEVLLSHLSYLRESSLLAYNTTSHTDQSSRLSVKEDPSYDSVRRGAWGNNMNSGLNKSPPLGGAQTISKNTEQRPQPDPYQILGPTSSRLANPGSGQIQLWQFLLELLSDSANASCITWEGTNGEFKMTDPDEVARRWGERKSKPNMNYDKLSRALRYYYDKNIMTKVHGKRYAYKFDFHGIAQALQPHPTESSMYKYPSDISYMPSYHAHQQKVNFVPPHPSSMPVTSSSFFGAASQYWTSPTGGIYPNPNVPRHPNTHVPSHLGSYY
Outline: (§1)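 Human transcription factors were made in yeast as GST fusions, captured on glutathione beads and barcoded with DNA. With a tag-only sample included, the pool was incubated with 200 nmole of a random double-stranded 16-mer DNA library in Tris/NaCl/DTT/glycerol buffer at room temperature for 30 min, then crosslinked with 0.1% formaldehyde after washing, ligated by proximity, amplified and sequenced. For binding signal, each hexamer's read frequency for a factor is divided by its frequency for the tag-only sample.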

[2] = target: T2, ELK1 (Homo sapiens, UniProt P19419 1-428); conditions: protein: recombinant; tags: N-terminal GST; dsDNA, one strand shown
T2 sequence: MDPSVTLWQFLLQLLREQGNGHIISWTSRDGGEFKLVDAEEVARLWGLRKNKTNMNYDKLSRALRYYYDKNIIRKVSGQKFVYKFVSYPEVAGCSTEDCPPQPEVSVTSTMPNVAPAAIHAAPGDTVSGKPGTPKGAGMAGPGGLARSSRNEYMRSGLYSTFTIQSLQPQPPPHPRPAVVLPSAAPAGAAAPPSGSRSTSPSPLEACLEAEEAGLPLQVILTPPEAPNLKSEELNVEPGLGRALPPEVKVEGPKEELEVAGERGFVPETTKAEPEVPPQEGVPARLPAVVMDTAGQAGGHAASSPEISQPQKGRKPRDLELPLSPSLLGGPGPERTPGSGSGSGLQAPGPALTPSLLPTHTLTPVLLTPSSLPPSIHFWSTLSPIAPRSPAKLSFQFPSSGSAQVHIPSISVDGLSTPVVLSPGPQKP
Outline: as §1

[3] = target: T3, GABPA (Homo sapiens, UniProt Q06546 1-454); conditions: protein: recombinant; tags: N-terminal GST; dsDNA, one strand shown
T3 sequence: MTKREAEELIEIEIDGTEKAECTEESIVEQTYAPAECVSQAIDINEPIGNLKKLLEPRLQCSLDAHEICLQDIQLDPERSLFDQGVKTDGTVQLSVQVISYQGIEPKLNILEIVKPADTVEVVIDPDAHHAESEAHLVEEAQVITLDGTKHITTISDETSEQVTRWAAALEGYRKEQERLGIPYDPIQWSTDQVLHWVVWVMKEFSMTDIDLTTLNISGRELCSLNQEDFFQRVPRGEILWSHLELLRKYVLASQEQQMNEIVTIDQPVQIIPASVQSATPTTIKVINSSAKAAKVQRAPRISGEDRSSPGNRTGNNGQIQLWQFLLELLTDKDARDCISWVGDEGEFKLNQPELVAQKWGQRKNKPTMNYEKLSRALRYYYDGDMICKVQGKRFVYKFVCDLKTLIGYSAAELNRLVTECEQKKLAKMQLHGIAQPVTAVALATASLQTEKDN
Outline: as §1

[4] = target: T4, ERG (Homo sapiens, UniProt P11308 1-479); conditions: protein: recombinant; tags: N-terminal GST; dsDNA, one strand shown
T4 sequence: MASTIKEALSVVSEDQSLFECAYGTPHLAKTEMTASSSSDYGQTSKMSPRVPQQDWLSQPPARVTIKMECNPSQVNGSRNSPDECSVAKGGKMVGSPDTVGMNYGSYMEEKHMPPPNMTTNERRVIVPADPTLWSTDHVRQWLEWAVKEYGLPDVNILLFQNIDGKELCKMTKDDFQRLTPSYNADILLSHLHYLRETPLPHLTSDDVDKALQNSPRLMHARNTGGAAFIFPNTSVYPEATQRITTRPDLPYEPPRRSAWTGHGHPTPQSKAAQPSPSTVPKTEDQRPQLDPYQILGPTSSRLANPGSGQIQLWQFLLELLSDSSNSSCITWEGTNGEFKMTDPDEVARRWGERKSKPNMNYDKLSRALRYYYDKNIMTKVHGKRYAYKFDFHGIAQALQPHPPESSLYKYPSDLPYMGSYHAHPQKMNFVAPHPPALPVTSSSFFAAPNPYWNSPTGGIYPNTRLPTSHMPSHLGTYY
Outline: as §1

[5] = target: ELF1 (Homo sapiens, UniProt P32519 1-619); conditions: protein: recombinant; tags: N-terminal GST; dsDNA, one strand shown
Outline: as §1

[6] = target: T5, EHF (Homo sapiens, UniProt Q9NZC4 1-300); conditions: protein: recombinant; tags: N-terminal GST; dsDNA, one strand shown
T5 sequence: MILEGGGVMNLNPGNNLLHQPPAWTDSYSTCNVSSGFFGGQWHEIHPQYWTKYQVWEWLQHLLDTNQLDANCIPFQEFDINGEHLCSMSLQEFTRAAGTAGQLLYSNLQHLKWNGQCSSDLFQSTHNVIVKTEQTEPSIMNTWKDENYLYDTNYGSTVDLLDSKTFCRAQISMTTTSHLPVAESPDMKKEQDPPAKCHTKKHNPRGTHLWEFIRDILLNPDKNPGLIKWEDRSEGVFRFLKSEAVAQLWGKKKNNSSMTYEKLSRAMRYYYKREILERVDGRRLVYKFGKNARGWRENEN
Outline: as §1

[7] = target: SPI1 (Homo sapiens, UniProt P17947 1-270); conditions: protein: recombinant; tags: N-terminal GST; dsDNA, one strand shown
Outline: as §1

[8] = target: SPIB (Homo sapiens, UniProt Q01892 1-262); conditions: protein: recombinant; tags: N-terminal GST; dsDNA, one strand shown
Outline: as §1

[9] = target: T6, ELK3 (Homo sapiens, UniProt P41970 1-407); conditions: protein: recombinant; tags: N-terminal GST; dsDNA, one strand shown
T6 sequence: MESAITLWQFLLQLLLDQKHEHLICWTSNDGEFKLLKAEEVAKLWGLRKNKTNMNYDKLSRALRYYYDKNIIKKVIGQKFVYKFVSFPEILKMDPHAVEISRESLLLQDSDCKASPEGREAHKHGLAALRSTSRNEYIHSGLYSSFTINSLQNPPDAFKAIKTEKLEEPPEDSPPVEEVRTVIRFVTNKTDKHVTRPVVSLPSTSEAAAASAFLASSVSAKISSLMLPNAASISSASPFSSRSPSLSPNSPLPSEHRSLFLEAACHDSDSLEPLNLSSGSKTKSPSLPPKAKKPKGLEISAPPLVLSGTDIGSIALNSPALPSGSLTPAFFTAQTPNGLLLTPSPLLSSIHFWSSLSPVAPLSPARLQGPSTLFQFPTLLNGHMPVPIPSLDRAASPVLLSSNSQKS
Outline: as §1

[10] = target: T7, FEV (Homo sapiens, UniProt Q99581 1-238); conditions: protein: recombinant; tags: N-terminal GST; dsDNA, one strand shown
T7 sequence: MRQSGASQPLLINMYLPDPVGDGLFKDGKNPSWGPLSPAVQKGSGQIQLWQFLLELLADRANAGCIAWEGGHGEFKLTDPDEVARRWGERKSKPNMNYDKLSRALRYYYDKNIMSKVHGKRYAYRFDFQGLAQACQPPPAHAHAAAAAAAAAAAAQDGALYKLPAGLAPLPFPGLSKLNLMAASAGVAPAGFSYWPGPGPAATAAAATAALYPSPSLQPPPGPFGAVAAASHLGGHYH
Outline: as §1

[11] = target: ETV5 (Homo sapiens, UniProt P41161 1-510); conditions: protein: recombinant; tags: N-terminal GST; dsDNA, one strand shown
Outline: as §1

[12] = target: HSF1 (Homo sapiens, UniProt Q00613 1-529); conditions: protein: recombinant; tags: N-terminal GST; chain copies: 3; dsDNA, one strand shown
Outline: as §1

[13] = target: T8, SPIC (Homo sapiens, UniProt Q8N5J4 1-248); conditions: protein: recombinant; tags: N-terminal GST; dsDNA, one strand shown
T8 sequence: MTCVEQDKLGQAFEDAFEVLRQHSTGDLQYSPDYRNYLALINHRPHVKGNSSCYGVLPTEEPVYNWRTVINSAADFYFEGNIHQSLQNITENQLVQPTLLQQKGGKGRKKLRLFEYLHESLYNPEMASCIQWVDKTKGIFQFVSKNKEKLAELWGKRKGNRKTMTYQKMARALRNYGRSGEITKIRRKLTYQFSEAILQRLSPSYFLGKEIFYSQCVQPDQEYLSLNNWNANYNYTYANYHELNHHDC
Outline: as §1

[14] = target: ELF4 (Homo sapiens, UniProt Q99607 1-663); conditions: protein: recombinant; tags: N-terminal GST; dsDNA, one strand shown
Outline: as §1

[15] = target: T9, ELK4 (Homo sapiens, UniProt P28324-2 1-405); conditions: protein: recombinant; tags: N-terminal GST; dsDNA, one strand shown
T9 sequence: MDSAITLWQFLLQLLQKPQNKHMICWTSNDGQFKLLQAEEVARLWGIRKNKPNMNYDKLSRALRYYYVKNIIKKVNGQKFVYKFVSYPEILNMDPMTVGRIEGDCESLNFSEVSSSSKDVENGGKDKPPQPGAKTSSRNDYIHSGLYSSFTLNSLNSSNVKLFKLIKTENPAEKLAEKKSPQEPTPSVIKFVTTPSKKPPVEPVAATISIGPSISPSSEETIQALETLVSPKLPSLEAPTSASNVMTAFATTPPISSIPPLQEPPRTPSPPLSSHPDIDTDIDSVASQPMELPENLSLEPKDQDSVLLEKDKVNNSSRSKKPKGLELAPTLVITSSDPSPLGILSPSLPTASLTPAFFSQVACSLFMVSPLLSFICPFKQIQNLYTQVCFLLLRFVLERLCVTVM
Outline: as §1

[16] = target: T10, ETV2 (Homo sapiens, UniProt O00321 1-342); conditions: protein: recombinant; tags: N-terminal GST; dsDNA, one strand shown
T10 sequence: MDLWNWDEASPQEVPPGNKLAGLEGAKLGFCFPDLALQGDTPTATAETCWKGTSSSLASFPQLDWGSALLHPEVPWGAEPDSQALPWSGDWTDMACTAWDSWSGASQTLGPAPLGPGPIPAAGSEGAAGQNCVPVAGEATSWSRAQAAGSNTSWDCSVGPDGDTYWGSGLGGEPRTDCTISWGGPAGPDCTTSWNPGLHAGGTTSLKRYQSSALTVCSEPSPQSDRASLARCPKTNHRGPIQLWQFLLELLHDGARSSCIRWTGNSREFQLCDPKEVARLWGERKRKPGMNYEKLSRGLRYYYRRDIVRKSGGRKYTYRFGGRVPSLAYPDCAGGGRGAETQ
Outline: as §1

[17] = target: T11, ELF3 (Homo sapiens, UniProt P78545 1-371); conditions: protein: recombinant; tags: N-terminal GST; dsDNA, one strand shown
T11 sequence: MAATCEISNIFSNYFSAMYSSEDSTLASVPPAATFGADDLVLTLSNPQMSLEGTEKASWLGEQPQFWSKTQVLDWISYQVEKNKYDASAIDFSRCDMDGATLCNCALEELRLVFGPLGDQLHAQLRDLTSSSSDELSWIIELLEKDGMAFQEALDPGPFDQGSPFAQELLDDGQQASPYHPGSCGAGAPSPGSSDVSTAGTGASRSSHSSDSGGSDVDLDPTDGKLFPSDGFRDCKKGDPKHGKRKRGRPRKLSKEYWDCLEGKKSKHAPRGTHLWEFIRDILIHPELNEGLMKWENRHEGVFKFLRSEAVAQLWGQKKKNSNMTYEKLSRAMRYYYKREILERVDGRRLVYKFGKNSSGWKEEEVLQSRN
Outline: as §1

[18] = target: CRX (Homo sapiens, UniProt O43186 1-299); conditions: protein: recombinant; tags: N-terminal GST; dsDNA, one strand shown
Outline: as §1

[19] = target: ETV1 (Homo sapiens, UniProt P50549 1-477); conditions: protein: recombinant; tags: N-terminal GST; dsDNA, one strand shown
Outline: as §1

Sequence of CRX (O43186 whole entry): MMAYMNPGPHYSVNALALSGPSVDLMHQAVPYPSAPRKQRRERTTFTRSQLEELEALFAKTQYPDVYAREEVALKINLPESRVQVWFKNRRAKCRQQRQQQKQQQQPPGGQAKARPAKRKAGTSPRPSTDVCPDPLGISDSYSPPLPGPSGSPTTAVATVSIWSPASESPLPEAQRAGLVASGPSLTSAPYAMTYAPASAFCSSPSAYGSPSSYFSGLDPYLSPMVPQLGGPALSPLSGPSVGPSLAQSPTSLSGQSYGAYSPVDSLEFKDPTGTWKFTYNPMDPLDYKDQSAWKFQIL
Sequence of ELF4 (Q99607 whole entry): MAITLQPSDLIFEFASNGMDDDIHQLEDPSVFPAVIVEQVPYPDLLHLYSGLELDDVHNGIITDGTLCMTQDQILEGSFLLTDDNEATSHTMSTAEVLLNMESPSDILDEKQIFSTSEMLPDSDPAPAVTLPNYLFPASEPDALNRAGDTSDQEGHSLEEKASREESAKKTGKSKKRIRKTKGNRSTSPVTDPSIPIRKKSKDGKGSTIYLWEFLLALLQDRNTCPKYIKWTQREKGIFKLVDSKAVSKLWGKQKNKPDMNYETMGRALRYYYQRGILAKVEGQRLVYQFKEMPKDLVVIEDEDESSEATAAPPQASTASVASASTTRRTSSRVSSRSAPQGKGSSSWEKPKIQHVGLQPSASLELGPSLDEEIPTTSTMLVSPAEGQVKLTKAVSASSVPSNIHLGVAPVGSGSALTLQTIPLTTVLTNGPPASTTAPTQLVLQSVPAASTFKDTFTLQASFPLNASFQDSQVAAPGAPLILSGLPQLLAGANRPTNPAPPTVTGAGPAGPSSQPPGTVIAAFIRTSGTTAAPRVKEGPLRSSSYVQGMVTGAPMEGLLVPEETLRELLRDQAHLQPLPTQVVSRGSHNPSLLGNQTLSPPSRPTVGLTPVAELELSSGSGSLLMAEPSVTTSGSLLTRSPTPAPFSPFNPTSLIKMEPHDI
Sequence of HSF1 (Q00613 whole entry): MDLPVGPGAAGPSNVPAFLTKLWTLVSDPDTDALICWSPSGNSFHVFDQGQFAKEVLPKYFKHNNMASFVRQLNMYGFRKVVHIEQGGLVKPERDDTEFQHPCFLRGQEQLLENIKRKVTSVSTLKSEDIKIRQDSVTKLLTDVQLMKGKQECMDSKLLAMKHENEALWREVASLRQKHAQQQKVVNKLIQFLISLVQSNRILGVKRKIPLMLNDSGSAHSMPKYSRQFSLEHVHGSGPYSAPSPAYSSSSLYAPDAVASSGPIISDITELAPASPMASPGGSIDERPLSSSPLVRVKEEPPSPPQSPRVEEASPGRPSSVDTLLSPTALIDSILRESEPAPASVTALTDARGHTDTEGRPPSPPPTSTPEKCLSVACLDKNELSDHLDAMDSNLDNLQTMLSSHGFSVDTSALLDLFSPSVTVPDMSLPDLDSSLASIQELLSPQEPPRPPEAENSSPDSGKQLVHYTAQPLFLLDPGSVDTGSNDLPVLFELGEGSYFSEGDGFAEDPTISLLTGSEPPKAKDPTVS
Sequence of ELF1 (P32519 whole entry): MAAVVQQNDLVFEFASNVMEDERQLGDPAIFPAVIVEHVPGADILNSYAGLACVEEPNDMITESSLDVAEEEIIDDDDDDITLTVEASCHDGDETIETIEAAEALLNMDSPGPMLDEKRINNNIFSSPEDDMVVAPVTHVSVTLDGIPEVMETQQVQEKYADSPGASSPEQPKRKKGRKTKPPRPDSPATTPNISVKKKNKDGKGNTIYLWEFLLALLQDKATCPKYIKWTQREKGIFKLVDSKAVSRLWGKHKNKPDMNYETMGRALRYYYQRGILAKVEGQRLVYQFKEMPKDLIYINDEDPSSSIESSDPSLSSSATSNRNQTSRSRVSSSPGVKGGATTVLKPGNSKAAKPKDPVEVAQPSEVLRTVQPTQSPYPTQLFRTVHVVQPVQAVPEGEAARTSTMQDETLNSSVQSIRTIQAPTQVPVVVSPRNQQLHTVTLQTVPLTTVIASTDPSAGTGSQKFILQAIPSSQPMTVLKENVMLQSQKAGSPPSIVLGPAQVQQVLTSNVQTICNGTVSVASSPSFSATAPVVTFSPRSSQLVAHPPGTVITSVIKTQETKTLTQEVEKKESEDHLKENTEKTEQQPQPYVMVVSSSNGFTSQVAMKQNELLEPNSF
Sequence of ETV5 (P41161 whole entry): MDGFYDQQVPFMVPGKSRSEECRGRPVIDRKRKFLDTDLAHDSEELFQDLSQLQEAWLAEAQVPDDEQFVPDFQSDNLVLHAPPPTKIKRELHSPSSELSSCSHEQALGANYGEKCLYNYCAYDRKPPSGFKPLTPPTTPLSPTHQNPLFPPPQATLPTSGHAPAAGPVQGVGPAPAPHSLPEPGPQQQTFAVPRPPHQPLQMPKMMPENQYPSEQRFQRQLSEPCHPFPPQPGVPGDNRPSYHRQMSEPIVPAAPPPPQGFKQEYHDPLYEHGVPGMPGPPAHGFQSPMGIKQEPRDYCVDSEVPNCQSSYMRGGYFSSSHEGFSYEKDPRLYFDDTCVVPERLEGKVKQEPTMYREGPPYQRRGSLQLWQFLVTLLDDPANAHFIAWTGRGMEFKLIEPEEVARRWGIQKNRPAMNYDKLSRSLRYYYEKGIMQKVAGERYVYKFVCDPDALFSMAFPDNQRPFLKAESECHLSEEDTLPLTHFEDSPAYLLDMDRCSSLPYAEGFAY
Sequence of ETV1 (P50549 whole entry): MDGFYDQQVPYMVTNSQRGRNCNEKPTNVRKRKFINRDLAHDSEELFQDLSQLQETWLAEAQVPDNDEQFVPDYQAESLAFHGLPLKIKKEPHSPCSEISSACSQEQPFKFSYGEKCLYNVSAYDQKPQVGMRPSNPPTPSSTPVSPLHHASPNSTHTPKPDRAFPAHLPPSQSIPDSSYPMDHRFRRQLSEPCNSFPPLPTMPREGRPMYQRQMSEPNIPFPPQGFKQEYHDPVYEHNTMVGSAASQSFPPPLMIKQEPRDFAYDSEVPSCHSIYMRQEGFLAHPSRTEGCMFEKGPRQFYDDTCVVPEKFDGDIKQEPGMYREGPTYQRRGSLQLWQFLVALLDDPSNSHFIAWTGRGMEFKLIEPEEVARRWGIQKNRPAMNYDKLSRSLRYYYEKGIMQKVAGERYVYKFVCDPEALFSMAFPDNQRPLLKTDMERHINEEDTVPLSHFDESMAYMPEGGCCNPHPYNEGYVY
Sequence of SPIB (Q01892 whole entry): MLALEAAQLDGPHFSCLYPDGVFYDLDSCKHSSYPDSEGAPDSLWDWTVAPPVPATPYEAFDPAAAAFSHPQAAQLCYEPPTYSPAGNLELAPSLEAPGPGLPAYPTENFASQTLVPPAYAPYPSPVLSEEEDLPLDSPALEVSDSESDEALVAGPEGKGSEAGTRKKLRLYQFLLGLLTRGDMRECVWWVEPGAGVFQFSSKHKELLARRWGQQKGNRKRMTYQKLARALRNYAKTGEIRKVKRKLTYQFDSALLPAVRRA

CTAAAA was tested, and the binding signal [1] was 1.13 fold enrichment (6-mer frequency, TF over GST control), the binding signal [2] was 1.12 fold enrichment (6-mer frequency, TF over GST control) and the binding signal [3] was 1.18 fold enrichment (6-mer frequency, TF over GST control). The binding signal [4] was 1.2 fold enrichment (6-mer frequency, TF over GST control), the binding signal [5] was 1.13 fold enrichment (6-mer frequency, TF over GST control) and the binding signal [6] was 1.1 fold enrichment (6-mer frequency, TF over GST control). The binding signal [7] was 1.26 fold enrichment (6-mer frequency, TF over GST control), the binding signal [8] was 1.1 fold enrichment (6-mer frequency, TF over GST control) and the binding signal [9] was 1.13 fold enrichment (6-mer frequency, TF over GST control). The binding signal [10] was 1.09 fold enrichment (6-mer frequency, TF over GST control), the binding signal [11] was 1.16 fold enrichment (6-mer frequency, TF over GST control) and the binding signal [12] was 1.26 fold enrichment (6-mer frequency, TF over GST control). The binding signal [13] was 1.25 fold enrichment (6-mer frequency, TF over GST control), the binding signal [14] was 1.24 fold enrichment (6-mer frequency, TF over GST control) and the binding signal [15] was 1.21 fold enrichment (6-mer frequency, TF over GST control). The binding signal [16] was 1.21 fold enrichment (6-mer frequency, TF over GST control), the binding signal [17] was 1.12 fold enrichment (6-mer frequency, TF over GST control) and the binding signal [18] was 1.4 fold enrichment (6-mer frequency, TF over GST control). The binding signal [19] was 1.19 fold enrichment (6-mer frequency, TF over GST control).
